High-throughput results as filed in PubChem BioAssay.
HT1080 IDH1KD tx: qHTS for induction of synthetic lethality in tumor cells producing 2HG: qHTS for the HT-1080-IDH1KD cell line | HT-1080 IDH1 knockdown viability, ATP luminescence, 48 h | 2% of 360,000 active | Potency, µM (highest dose often 46.1 µM), for the others: at the highest dose activity, negative = toxicity, actives largely listed as cytotoxic;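 also: potency is read from the fitted curve at half-maximal effect; 0% = DMSO wells and -100% = cell-free medium wells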
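% activity derives from luminescence (CellTiter-Glo), normalised to DMSO and no-cell wells. HT-1080-IDH1KD cells, 750/well, had 48 h compound exposure at 37 °C.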
TDP1 cell CPT: qHTS for Inhibitors of human tyrosyl-DNA phosphodiesterase 1 (TDP1): qHTS in cells in presence of CPT; chicken DT40 Tdp1-/-;hTDP1 cells + 20 nM CPT, ATP luminescence, 48 h; AID 686979, 2013; 12% of 420,000 active; Potency, µM (highest dose often 46.2 µM), inactives show top-dose activity change, negative = growth inhibition, usual class: inhibitors; also: potency is read from the fitted curve at half-maximal effect; nearly all actives have a fitted effect of over 55% in size
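Chicken DT40 Tdp1-/- cells stably complemented with human TDP1 were seeded at 400 cells/well in medium containing 20 nM camptothecin, exposed to pin-transferred compounds, and grown at 37 °C for at least 48 hr. Viability was read as ATP luminescence.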
HT1080NT lethal: qHTS for induction of synthetic lethality in tumor cells producing 2HG: qHTS for the HT-1080-NT fibrosarcoma cell line; 1.6% of 360,000 active; HT-1080-NT fibrosarcoma viability, CellTiter-Glo ATP luminescence, 48 h; Potency, µM (doses to about 46.1 µM), inactives show top-dose activity, negative = less viability, actives largely listed as cytotoxic;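 also: NT is the 2HG producing partner of a matched IDH1 knockdown line; potency is read from the fitted curve at half-maximal effect; 0% = DMSO-treated cells and -100% = media-only wells without cells; nearly all actives have a fitted effect of over 55% in size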
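Luminescent CellTiter-Glo readout after 48 hours of compound exposure at 37 degrees C defined viability of HT-1080-NT cells. Activity was normalized to DMSO wells and cell-free media wells; concentration-response curves were fitted and assigned curve classes.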
IL1B secr inh: qHTS for Inhibitors of Inflammasome Signaling: IL-1-beta AlphaLISA Primary Screen. THP-1 LPS/ATP IL-1B secretion, AlphaLISA, 16 h; active compounds read low. activity change, % at 57.5 µM. 4.7% of 360,000 active. AID 743279, 2014; in the data active = activity change below about -50%; inconclusive = mostly about -30% to -49%
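THP-1 cells pretreated 1 hr with compounds (up to 57.5 uM final), then stimulated with LPS (250 ng/mL final) plus ATP (1.25 mM final); secreted IL-1B measured by AlphaLISA after 16 hr, decreased signal indicating inhibition.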
TDP1 cell noCPT: qHTS for Inhibitors of human tyrosyl-DNA phosphodiesterase 1 (TDP1): qHTS in cells in absence of CPT; DT40 Tdp1-/- hTDP1 cells, no CPT, ATP luminescence, 48 h; Potency, µM (highest dose often 46.2 µM), inactives show top-dose activity change, negative = growth inhibition, usual class: inhibitors; AID 686978, 2013; 15% of 420,000 active; also: potency is read from the fitted curve at half-maximal effect; nearly all actives have a fitted effect of over 55% in size
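A cellular qHTS used chicken DT40 cells lacking endogenous Tdp1 but carrying stably transfected human TDP1. Compounds were applied without camptothecin, and cell growth kinetics were judged by ATP-dependent luminescence after ≥48 hr.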
* = called active by the depositor; ? = inconclusive; . = no result given; [ ] = remark or other dose. Hits are enriched below; roughly 19% of the tested compounds scored in any of these assays. Unless noted, calls follow the shape of the dose curve; as a rule, active = well fitted curve in the direction sought with a large enough effect; inconclusive = small, poorly fitted or top-dose-only effect, or another doubt; inactive = no such curve, though single readings can be large; an effect the other way counts as inactive or inconclusive. Unless noted, % is scaled to controls: 0 for no effect and ±100 for the full control effect.

SMILES	HT1080 IDH1KD tx	TDP1 cell CPT	HT1080NT lethal	IL1B secr inh	TDP1 cell noCPT
CN(C)CCCNC(=O)c1ccc(Cl)c(S(=O)(=O)N2CCCCCC2)c1	-19%	10µM*	-25%	3	?
O=C1/C(=N\S(=O)(=O)c2cccs2)C([n+]2ccc(CCCc3ccccc3)cc2)=C([O-])c2ccccc21	?	-12%	-28%	50	-29%
N#Cc1ccc(Oc2c(Cl)cncc2Cl)cc1	-6%	?	-12%	-17	-12%
COc1ccc(CN2CCC[C@]3(N[C@H](c4ccccc4)[C@@H]4C(=O)N(C)C(=O)[C@@H]43)C2=O)cc1	15%	4%	8%	-3	-25%
O=C(c1ccc(F)cc1)c1c[nH]c(C(=O)NCc2ccco2)c1	-2%	?	-5%	?	12µM*
Cn1ncc(Cl)c1C(=O)N/N=C/c1cc2c(cc1[N+](=O)[O-])OCO2	-12%	-13%	-6%	-1	17%
CCN(CC)CCNC1=NCCn2c1cc1cc(OC)ccc12	?	21µM*	?	-76*	?
O=C(NC1CCCC1)C(c1ccc(F)cc1)N1CCC(O)(c2ccc(Cl)cc2)CC1 (stereo unspecified)	-13%	?	-29%	-1	?
Cc1ccc(C(=O)Nc2ncc([N+](=O)[O-])s2)cc1	23µM*	23µM*	18µM*	-67*	18µM*
COc1cc2nc(CCc3ccccc3)oc(=O)c2cc1OC	-1%	1%	19%	-4	2%
O=C(c1ccc2c(c1)OCCO2)C1CCN(S(=O)(=O)c2ccc(F)cc2)CC1	?	-21%	-3%	13	?
CC(C)(C)c1ccc(NC(=O)COC(=O)c2ccc(NS(=O)(=O)c3ccc(F)c(F)c3)cc2)cc1	-15%	-21%	0%	?	?
Cc1ccc2nc(NC(=O)c3ccccc3F)sc2c1	-2%	3%	-7%	6	?
Cc1cc(C(=O)C(=O)N(C)C)c(C)n1-c1ccc([N+](=O)[O-])cc1	-10%	-20%	0%[9.24 µM]	0	-25%
Cc1c(N)cc[n+](CC(=O)c2ccccc2)c1C	?	21µM*	-9%	-70*	21µM*
Nc1nc(NCCc2ccc(O)cc2)nc2nc(-c3ccco3)nn12	.	15µM*	.	.	12µM*
Cc1noc(C)c1C(=O)OCC(=O)Nc1ccccc1C(=O)NC(C)c1ccccc1 (stereo unspecified)	-2%	29µM*	-22%	-10	21µM*
C/C(O)=C(/C#N)c1nc2ccccc2[nH]1	-1%	?	0%	-14	?
CCOC(=O)c1nnc(-c2ccc(C)cc2)nc1Oc1ccc(Cl)cc1Cl	-18%	?	-28%	-28	16µM*
COC(=O)c1ccccc1NC(=O)CCC(=O)N1CC(C)Oc2ccc(C)cc21 (stereo unspecified)	1%	15µM*	10%	9	?
Cn1cnc(C(=O)NCc2ccc(CNC(=O)OC(C)(C)C)cc2)c1C(=O)NCc1ccc(CNC(=O)OC(C)(C)C)cc1	-19%	21µM*	-16%	-3	?
Cc1ccc(C)c(SCC(=O)NCC(c2ccco2)N2CCCCC2)c1 (stereo unspecified)	-3%	?	-5%	-7	21µM*
COc1ccc(CN2CC[C@H]3C=CC[C@@H](C(=O)Nc4nccs4)[C@H]3C2=O)cc1OC	.	-19%	.	.	-6%
CCCC(=O)NCc1nc2ccccc2n1CC(=O)c1ccccc1	3%	-10%	12%	-6	8%
COc1cc2c(cc1NC(=O)c1cc(-c3cccnc3)nc3ccc(C)cc13)oc1ccccc12	1%	11µM*	1%	?	?
SMILES	HT1080 IDH1KD tx	TDP1 cell CPT	HT1080NT lethal	IL1B secr inh	TDP1 cell noCPT
CCNC(=S)NC1CC2CCC(C1)N2Cc1ccccc1 (stereo unspecified)	-3%	-22%	-3%	-1	-15%
CC(=O)Oc1ccccc1/C=C/c1ccc2ccccc2[n+]1C	?	21µM*	?	-57*	16µM*
O=C(NCCCN1CCOCC1)c1cnn(-c2ncc3c(n2)-c2ccccc2CC3)c1C1CC1	.	-2%[9.04 µM]	.	.	-15%
COc1ccc(N2CC(NC(=O)N3CCc4ccccc43)CC2=O)cc1OC (stereo unspecified)	-11%	-9%	0%	24	0%
CCS(=O)(=O)c1ccc2oc(Nc3ccc(OC)cc3)nc2c1	-1%	14%	0%	-1	-19%
Cc1ccc(Nc2nc(-c3sc(NC(=O)c4ccco4)nc3C)cs2)cc1	-2%	?	-8%	34	13µM*
COc1ccc(C)cc1S(=O)(=O)N1CCC(C(=O)NCCc2ccccc2)CC1	1%	-22%	-1%	0	?
COc1ccc(NC(=O)C2Cc3c(-c4cccc(C(N)=O)c4)ccnc3O2)cc1 (stereo unspecified)	15µM*	5.8µM*	12µM*	0	3.7µM*
CN(C)CC1CCC/C(=C\c2ccc(OC(=O)/C=C/c3ccccc3)cc2)C1=O (stereo unspecified)	-17%	1.3µM*	-4%	-111*	1.8µM*
Cc1ccc(C)c(CN2CCC(CNC(=O)C(CC(C)C)N3Cc4ccccc4C3=O)CC2)c1 (stereo unspecified)	.	?	.	.	12µM*
CN(CC(=O)Nc1ccccc1C(F)(F)F)C(=O)CN1C(=O)C2CCCCC2C1=O (stereo unspecified)	3%	?	18%	-10	-13%
O=C(c1c(F)cccc1F)N1CCN(c2ccccc2F)CC1	-18%	-21%	-3%	-9	-17%
CC(C)Cc1nnc(NC(=O)c2ccc(-n3cncn3)c([N+](=O)[O-])c2)s1	-5%	-20%	-1%	-5	1%
COc1ccc(CCNCC(=O)Nc2ccc(C)c(Br)c2)cc1OC	?	9.2µM*	?	-15	?
COc1ccc(-c2csc(NC(=O)c3cccc(N4C(=O)CCC4=O)c3)n2)cc1OC	3%	4.1µM*	-7%	0	21µM*
Cc1ccc(Nc2nc(N)nc(CN3CCN(Cc4ccc5c(c4)OCO5)CC3)n2)cc1C	?	?	?	-74*	18µM*
COCCNC(=O)c1ccc2c(Cl)c3c(nc2c1)CCC3	8%	5%	11%	-7	-25%
COc1ccc(Cn2nnnc2C(c2ccc(C)cc2)N2CCN(C3CCCC3)CC2)cc1 (stereo unspecified)	-26%	16µM*	?	?	9.2µM*
CC1CS(=O)(=O)CCN1/N=C/c1ccc([N+](=O)[O-])o1 (stereo unspecified)	.	-9%[21.1 µM]	.	.	?
